Assay results taken from PubChem BioAssay (NCI).
This is part of a sample that, as a whole, favours compounds with a hit. Of some 83,000 tested, about 20% had one in any assay.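 Negative percent growth values reflect cell death: -40 means 40% of the cells present at the start died, and -100 means all died.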 Values without a mark were called inactive. Calls of active or inactive are those of the source. How the source made its calls: active means growth percent below 10; inactive means the rest.

What follows are molecules tested on SF-268 CNS (assay: NCI-60 one-dose screen, 48 h (100 = growth as untreated, 0 = no growth, -100 = all killed)). Details: 10 µM unless noted.

Row | Structure (SMILES) | growth
1 | O=C(CSc1nnc(-c2cc(-c3ccccc3)nc3ccccc23)o1)c1ccc(Br)cc1 | 93.8%
2 | O=c1oc2c(cc1-c1ccc([N+](=O)[O-])cc1)C(O)Oc1ccccc1-2 (stereo unspecified) | 94.7%
3 | CC(C)Sc1nc(Cl)c(C#N)c(-c2ccc(F)cc2)n1 | 106%
4 | Cc1cc(C)cc(S(=O)(=O)n2ccc(-c3ccc4c(c3)CCC(C)(C)O4)n2)c1 | 88.3%
5 | CCc1nn2c(-c3ccc(Cl)cc3C)c(-c3cc(OC)c(OC)c(OC)c3)nc2s1 | 93.4%
6 | O=C(Nc1cccc(-n2cc(-c3ccncc3)c(-c3cc(O)cc(Cl)c3)n2)c1)Nc1ccc(Cl)c(Cl)c1 | 16.2%
7 | COc1ccccc1-n1c(-c2ccc(O)cc2C)cn2c3c(=O)[nH]c(=O)n(C)c3nc12 | 86.4%
8 | CCCCCN1C(=O)CCC1=O | 93.3%
9 | O=C1NCCc2c1noc2-c1ccccc1 | 93.7%
10 | CCOC(=O)c1cc2oc(/C=C/c3cc(=O)c4cc(Cl)ccc4o3)cc2[nH]1 | 73%
11 | COc1cc(/C=C/C(=O)c2c(C)n([O-])c3ccccc3[n+]2=O)cc(OC)c1OC | 43.6%
12 | O=C(c1ccccc1)C(CN1CCCCC1)c1ccccc1 (stereo unspecified) | 58.6%
13 | c1ccc2c(-c3nc4ccccc4[nH]3)cccc2c1 | 61.4%
14 | COc1cc(/C=C/c2cc(/C=C/c3ccc(O)c(OC)c3)n(C(=O)Cc3ccccc3)n2)ccc1O | 9.64% (active)
15 | O=C1NC(=O)/C(=C/c2ccc(Cl)cc2Cl)N1 | 103%
16 | Nc1nc2c(c(=O)[nH]1)C1(C(=O)Nc3ccccc31)c1c(nc(N)[nH]c1=O)N2 | 104%
17 | COc1ccc(NS(=O)(=O)N2CCCCC2)cc1 | 98.9%
18 | COc1ccc(-c2cc(-c3cccnc3)nc3sc(C(=O)Nc4ccccc4)c(N)c23)cc1OC | 69%
19 | C/C(=C\CCc1ccoc1)CC/C=C(\C)CCCNc1ccc(F)cc1 | 90.1%
20 | Cc1cc2c(cc1C)[n+](Cc1ccc3ccccc3c1)cn2Cc1ccc2ccccc2c1 | -81.2% (active)
21 | CCN(CC)CCCCCCCNc1c2ccc(Cl)cc2nc2ccc(OC)cc12 | -59.1% (active)
22 | Cc1cc(C(=O)Nc2ccc3cc(CN4CCOCC4)ccc3n2)c(C)n1-c1ccccc1 | 77%
23 | COc1cc(Cl)cc(-c2nn(-c3cccc(NC(=O)c4cc(C(F)(F)F)cc(C(F)(F)F)c4)c3)cc2-c2ccncc2)c1 | 89.2%
24 | O=C(NCCNC(=O)Oc1cccc2ccccc12)Oc1cccc2ccccc12 | 83.9%
25 | COC(=O)[C@H](Cc1cn(C)cn1)NC(=O)[C@H](C)NC(=O)Nc1cc(C(F)(F)F)cc(C(F)(F)F)c1 | -77% [100 µM] (active)
26 | O=C1CNc2cc(Cl)ccc2N1 | 103%

What follows are molecules tested on SF-295 CNS in the same assay as above. Details: 10 µM unless noted.

Row | Structure (SMILES) | growth
27 | CC(=O)N1N=C(c2ccc(Cl)cc2)CC1c1c(C)nn(-c2ccccc2)c1N(C)Cc1ccccc1 (stereo unspecified) | 82.7%
28 | CC1(C)CC2(C)CC(=O)C1C(C(=O)O)C2C(=O)O (stereo unspecified) | 105%
29 | COc1ccc(-c2cnc(SCC(=O)Nc3ccc(-c4nc5ccccc5s4)cc3)n2-c2ccc(OC)cc2)cc1 | 113%
30 | COc1ccc2c(c1)[n+](=O)c(C(=O)/C=C/c1cc(OC)c(OC)c(OC)c1)c(C)n2[O-] | 87.5%
31 | Nc1c(C(=O)Nc2cccc(Cl)c2)sc2nc3c(cc12)C(O)CCC3 (stereo unspecified) | 13.7%
32 | COc1cccc(-c2nc(-c3ccc(N)cc3)co2)c1 | 92.8%
33 | O=C(Nc1ccccc1S)c1ccccc1 | 100%
34 | COc1ccc2c(c1)c(CC(=O)[Se]C)c(C)n2C(=O)c1ccc(Cl)cc1 | 12.7%
35 | Nc1nc(SCc2cccnc2)c2ncn(C3OC(CO)C(O)C3O)c2n1 (stereo unspecified) | 99.1%
36 | O=C1c2cc3c(cc2-c2c1c1ccc(Cl)cc1c(=O)n2CCCNCCO)OCO3 | -86.9% (active)
37 | N#Cc1c(NC(=O)c2ccco2)[n+]([O-])c2cc(Cl)c(Cl)cc2[n+]1[O-] | 135%
38 | Cc1[nH]ccc2cc3nc4ccccc4c3cc12 | 20.1%
39 | C=C1CC[C@@H]2[C@](C)(COC(C)=O)[C@H](OC(C)=O)CC[C@@]2(C)[C@@H]1CC(NCc1ccccc1)C1=CCOC1=O (stereo partly specified) | 63.9%
40 | COC(=O)c1cc2oc(/C=N\NC(=O)c3cc4oc(C)c(C)c4[nH]3)cc2[nH]1 | 84.2%
41 | O=C(CSc1nnc(-c2cc(-c3ccccc3)nc3ccccc23)o1)c1ccc(Br)cc1 | 107%
42 | O=c1oc2c(cc1-c1ccc([N+](=O)[O-])cc1)C(O)Oc1ccccc1-2 (stereo unspecified) | 67.9%
43 | CC(C)Sc1nc(Cl)c(C#N)c(-c2ccc(F)cc2)n1 | 108%
44 | Cc1cc(C)cc(S(=O)(=O)n2ccc(-c3ccc4c(c3)CCC(C)(C)O4)n2)c1 | 85%
45 | CCc1nn2c(-c3ccc(Cl)cc3C)c(-c3cc(OC)c(OC)c(OC)c3)nc2s1 | 95.3%
46 | O=C(Nc1cccc(-n2cc(-c3ccncc3)c(-c3cc(O)cc(Cl)c3)n2)c1)Nc1ccc(Cl)c(Cl)c1 | -50.5% (active)

Row | Structure (SMILES) | growth
47 | COc1ccccc1-n1c(-c2ccc(O)cc2C)cn2c3c(=O)[nH]c(=O)n(C)c3nc12 | 99.8%
48 | CCCCCN1C(=O)CCC1=O | 101%
49 | O=C1NCCc2c1noc2-c1ccccc1 | 97.8%
50 | CCOC(=O)c1cc2oc(/C=C/c3cc(=O)c4cc(Cl)ccc4o3)cc2[nH]1 | 109%
51 | COc1cc(/C=C/C(=O)c2c(C)n([O-])c3ccccc3[n+]2=O)cc(OC)c1OC | 46.8%
52 | O=C(c1ccccc1)C(CN1CCCCC1)c1ccccc1 (stereo unspecified) | 98.8%
53 | c1ccc2c(-c3nc4ccccc4[nH]3)cccc2c1 | 61.4%
54 | COc1cc(/C=C/c2cc(/C=C/c3ccc(O)c(OC)c3)n(C(=O)Cc3ccccc3)n2)ccc1O | 8.28% (active)
55 | O=C1NC(=O)/C(=C/c2ccc(Cl)cc2Cl)N1 | 114%
56 | Nc1nc2c(c(=O)[nH]1)C1(C(=O)Nc3ccccc31)c1c(nc(N)[nH]c1=O)N2 | 101%
57 | COc1ccc(NS(=O)(=O)N2CCCCC2)cc1 | 113%
58 | COc1ccc(-c2cc(-c3cccnc3)nc3sc(C(=O)Nc4ccccc4)c(N)c23)cc1OC | 77.2%
59 | C/C(=C\CCc1ccoc1)CC/C=C(\C)CCCNc1ccc(F)cc1 | 102%
60 | Cc1cc2c(cc1C)[n+](Cc1ccc3ccccc3c1)cn2Cc1ccc2ccccc2c1 | -80.9% (active)
61 | CCN(CC)CCCCCCCNc1c2ccc(Cl)cc2nc2ccc(OC)cc12 | -51.6% (active)
62 | Cc1cc(C(=O)Nc2ccc3cc(CN4CCOCC4)ccc3n2)c(C)n1-c1ccccc1 | 11.7%
63 | COc1cc(Cl)cc(-c2nn(-c3cccc(NC(=O)c4cc(C(F)(F)F)cc(C(F)(F)F)c4)c3)cc2-c2ccncc2)c1 | 42.1%
64 | O=C(NCCNC(=O)Oc1cccc2ccccc12)Oc1cccc2ccccc12 | 111%
65 | COC(=O)[C@H](Cc1cn(C)cn1)NC(=O)[C@H](C)NC(=O)Nc1cc(C(F)(F)F)cc(C(F)(F)F)c1 | -82.2% [100 µM] (active)
66 | O=C1CNc2cc(Cl)ccc2N1 | 105%
